Test results reported in PubChem BioAssay AID977607 (Broad Institute, 2014).
Screen size: about 1,500 compounds; about 460 (31%) were called active. Roughly 1% stayed inconclusive and do not appear here.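 Rule for the calls: active = curve reaches 40% activation over neutral controls at an AC40 no higher than the top valid tested concentration; inconclusive = no clear call, values can overlap the other calls; inactive = signal moving opposite to the expected increase, and the rest.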 The list is a sample of the results. Results with a measured potency or affinity are listed apart.

Assay: activators of glucose-dependent insulin secretion, dose response, cell-based, INS-1E, Gaussia luciferase, luminescence, cherry-pick, set 2 (AID 977607);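 note: 0% = median of the plate neutral control wells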
Conditions: INS-1E GLuc insulin secretion reporter, 2-3 h, stronger effect = higher value; at 35 µM, 100% = signal doubled over neutral wells unless noted

Max activation, inactive:
O=C(O)CCCC(=O)N1CCN(c2nc(-c3ccccc3)c3ccccc3n2)CC1 16.9% [at 0.42 µM, 100% = signal doubled over neutral wells]
CS(=O)(=O)N1CCN(c2ccccc2NC(=O)c2ccco2)CC1 22.3%
O=C(Nc1ccccc1N1CCOCC1)C1=NN(c2ccccc2)C(=O)CC1 16.2%
CC1(C(=O)NCC2CCCCC2)CCN1CCc1ccccc1 (stereo unspecified) -18.8% [at 0.0016 µM, 100% = signal doubled over neutral wells]
CC(C)(C)OC(=O)N1CCCN(C(=O)c2ccc(Cl)cc2)CC1 -21.4% [at 0.135 µM, 100% = signal doubled over neutral wells]
CN1CCN(C(=O)c2cccc(-c3cnc4cnc(-c5ccccc5Oc5ccccc5)cn34)c2)CC1 -43%
N#CN=CN1CC=C(c2ccc(Cl)cc2)CC1 30.6% [at 3.8 µM, 100% = signal doubled over neutral wells]
CC1=NN(C(N)=S)C(=O)C1N=Nc1ccccc1C (stereo unspecified) -15.4%
Cc1cc(C)n(-c2nc(NCCN(C)C)c3c4c(sc3n2)CCCC4)n1 22.9%
O=C(Cn1[nH]c(=O)c2ccccc2c1=O)OCC(=O)c1ccc(F)cc1 -10.7% [at 0.046 µM, 100% = signal doubled over neutral wells]
CC(=O)Nc1nc(CC(C)C)cc(-c2ccco2)c1C#N -15.6% [at 0.135 µM, 100% = signal doubled over neutral wells]
CCOC(=O)c1sc2ncn(/N=C/c3cccnc3)c(=O)c2c1C -22.4% [at 0.0016 µM, 100% = signal doubled over neutral wells]
Cc1cccc(C)c1NC(=O)NC1CCc2ccccc21 (stereo unspecified) -27.2%
Cc1noc(C)c1NC(=O)N(C)C[C@H]1Oc2c(NC(=O)C3CCCCC3)cccc2C(=O)N([C@H](C)CO)C[C@@H]1C -26.4% [at 0.015 µM, 100% = signal doubled over neutral wells]
COc1ccc(C(=O)c2cnc[nH]2)cc1OC -12% [at 0.015 µM, 100% = signal doubled over neutral wells]
CCC(c1nnnn1-c1ccc2c(c1)OCCO2)N1CCc2ccccc2C1 (stereo unspecified) 36.8% [at 1.2 µM, 100% = signal doubled over neutral wells]
COc1ccc(N2CC(NS(=O)(=O)c3cccs3)CC2=O)cc1OC (stereo unspecified) -12.7% [at 11 µM, 100% = signal doubled over neutral wells]
COc1ccc(C2=NN(C(=O)c3ccco3)C(c3ccco3)C2)cc1OC (stereo unspecified) 9.84% [at 0.42 µM, 100% = signal doubled over neutral wells]
COc1ccc(-c2nc(CCNC(=O)c3ccco3)cs2)cc1OC 53% [at 0.015 µM, 100% = signal doubled over neutral wells]
COc1ccc2c(c1)[C@@]1(OCCC=C[C@H]1C)C(=O)N2CC1CC1 15.8% [at 11 µM, 100% = signal doubled over neutral wells]
O=C(NNC(=O)c1cc2cc3ccccc3nc2s1)c1cccc(C(F)(F)F)c1 -20.1% [at 0.015 µM, 100% = signal doubled over neutral wells]
CC(C)Cc1nc2oc3c(NCc4cccnc4)ncnc3c2c2c1CCC2 30.3% [at 0.42 µM, 100% = signal doubled over neutral wells]
CCc1ccc2c(c1)cc(CN(Cc1ccco1)C(C)=O)c1nnnn12 -18.4% [at 0.005 µM, 100% = signal doubled over neutral wells]
O=C(Nc1nccs1)c1cc(N2CCOCC2)nc2ccccc12 -23.7%
COc1ccc(-c2nc(N3CCC(C)CC3)[nH]c(=O)c2C#N)cc1 28.1% [at 11 µM, 100% = signal doubled over neutral wells]
COc1cccc(-n2c(=O)n(Cc3ccccc3)c(=O)c3[nH]cnc32)c1C 14.5%
COc1ccc(C)c(-n2c(=O)n(Cc3ccccc3)c(=O)c3[nH]cnc32)c1 38.9% [at 0.42 µM, 100% = signal doubled over neutral wells]
CCc1nc2c(OCc3ccccc3C)cccn2c1N(C)C(=O)c1ccco1 -25.5%
C=CCNC(=S)Nc1ccc2cn[nH]c2c1 -18.8% [at 0.0016 µM, 100% = signal doubled over neutral wells]
O=C(Nc1ccnn1C1CCN(C2CCC2)CC1)c1ccccc1Cl -5.42%
COc1ccc(N2C(=O)CC(Sc3nc(C)cc(C)c3C#N)C2=O)cc1 (stereo unspecified) -11.1% [at 11 µM, 100% = signal doubled over neutral wells]
CCNc1nc(NCC)nc(Nn2cnnc2)n1 -14.4% [at 0.42 µM, 100% = signal doubled over neutral wells]
CC(C)Cn1nc(-c2ccccc2)c2ccccc2c1=O -16.6% [at 0.0016 µM, 100% = signal doubled over neutral wells]
Cc1ccc(-c2[nH]nc3c2C(c2cccnc2)C(C#N)=C(N)O3)cc1 (stereo unspecified) 36.3% [at 0.0016 µM, 100% = signal doubled over neutral wells]
COCCNc1nc(Oc2ccc(C(N)=O)cc2)c2sccc2n1 -20.7% [at 0.0016 µM, 100% = signal doubled over neutral wells]
COCCNc1nc(NCCCN(C)C)c2sccc2n1 -23.1%
CCCN1Cc2cccc(C(=O)NCc3ccccc3)c2C1=O -24.8% [at 0.046 µM, 100% = signal doubled over neutral wells]
Cc1ccc2c(c1)CCCN2C(=O)c1ccc2c(c1)OCO2 -14.4% [at 0.0016 µM, 100% = signal doubled over neutral wells]
CCOc1ccc(CCNC(=O)COc2cccc(-n3cnnn3)c2)cc1OCC -22.6% [at 0.005 µM, 100% = signal doubled over neutral wells]
CCOc1ccc(CCNC(=O)COC(=O)c2cccnc2SC)cc1OCC -22.4% [at 0.0016 µM, 100% = signal doubled over neutral wells]
COc1ccccc1Nc1c2c(nc3ccc(N)cc13)CCCC2 -15.8% [at 0.135 µM, 100% = signal doubled over neutral wells]
CCc1nc2n[nH]c(N)c2c2c1CCCC2 65.3%
CCc1cc(=O)oc2c(CNCc3ccc(OC)cc3OC)c(O)c(Cl)cc12 20.4%
COCCNC(=O)c1cc2c(c(-c3cccc(C#Cc4ccc(OC)c(OC)c4)c3)n1)[C@H](CCO)N(S(=O)C(C)(C)C)C2 (stereo partly specified) 8.82% [at 11 µM, 100% = signal doubled over neutral wells]
CC(C)(C)c1ccc(S(=O)(=O)N2CC(C(=O)O)Oc3ccc(Cl)cc32)cc1 (stereo unspecified) -11.3% [at 0.015 µM, 100% = signal doubled over neutral wells]
COc1ccc(C(=O)Nc2nnc(-c3cccs3)s2)cc1 -13.2% [at 0.135 µM, 100% = signal doubled over neutral wells]
Cc1ccccc1C(=O)NC1CCSC1=O (stereo unspecified) -21.5% [at 0.005 µM, 100% = signal doubled over neutral wells]
OC1(C#Cc2c(-c3ccsc3)sc3ccccc23)CCCCC1 50.8%
CN(C)CCCN(C(=O)CCOc1ccccc1)c1nc2c(F)cccc2s1 -32.2% [at 11 µM, 100% = signal doubled over neutral wells]
Cc1cc(-c2ccccc2)n2nc(N)nc2n1 -24.8% [at 0.046 µM, 100% = signal doubled over neutral wells]
O=c1c2ccccc2nnn1Cc1ccccc1 -23.5% [at 0.42 µM, 100% = signal doubled over neutral wells]
Cc1ccc2nc(N3CCN(C(=O)CCCC(=O)O)CC3)nc(-c3ccccc3)c2c1 12.5% [at 11 µM, 100% = signal doubled over neutral wells]
COC(C)(C)c1cc(C(C)(C)C)nc(N)n1 -18.4% [at 0.005 µM, 100% = signal doubled over neutral wells]
COc1cccc(-n2c(=O)c3ccccc3n(CC(=O)NCC3CCCO3)c2=O)c1 (stereo unspecified) -15.9% [at 0.015 µM, 100% = signal doubled over neutral wells]
O=C(COc1ccccc1)N(Cc1cccc(F)c1)C1CCS(=O)(=O)C1 (stereo unspecified) -16.7% [at 3.8 µM, 100% = signal doubled over neutral wells]
CC(Oc1ccc2c3c(c(=O)oc2c1)CCCC3)C(=O)NCc1cccnc1 (stereo unspecified) 27.7% [at 0.42 µM, 100% = signal doubled over neutral wells]
